Test results as given in PubChem BioAssay (NCATS).
Results filed as inconclusive are left out. Activity calls are given as the source filed them. Unless noted, the call rests on the fitted dose curve; in most records, active means well fitted curve in either direction with a large enough effect (not every such curve was filed as active); inconclusive means small, poorly fitted or top-dose-only effect, or another doubt; inactive means flat fitted curve, though single readings scatter.

Tests used:
[1] = NFAT Signaling Pathway (AID 444); details: Jurkat NFAT-bla M1, carbachol, beta-lactamase ratio, 5 h; at 17.2 µM (top of the series) unless noted;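 further: carbachol stimulus at about its EC50 of 1 µM final; on the % scale 0 is the no-effect control and ±100 the full control effect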
How it was run: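 Jurkat cells with NFAT-driven β-lactamase reporter and co-expressed M1 receptor, stimulated with carbachol (final 1 uM, ~EC50), compound titration, 5 h at 37 °C. CCF4 loaded 1 h at RT; 460/530 nm ratio gave %activity and AC50.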

[2] = Stat Signaling Pathway (AID 446); details: ME-180 SIE beta-lactamase reporter, IL-6 stimulated, 5 h; at 17.2 µM (top of the series) unless noted;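 further: ME-180 cervical cancer cells given 40 pM IL-6 alongside compound; SIE-controlled beta-lactamase reporter measured as 460/530 nm FRET emission ratio; on the % scale 0 is the no-effect control and ±100 the full control effect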
How it was run: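 Reporter line: ME-180 cervical carcinoma, SIE-beta-lactamase. Treatment: compound with 40 pM IL-6, 5 hrs, 37 C, in low-serum OPTI-MEM with 10 mM HEPES pH 7.3. Detection: 460/530 nm fluorescence.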

[3] = biological target: Glucocorticoid receptor (Homo sapiens) (UniProt P04150); assay: GR-GFP Redistribution (AID 450;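 active means compounds whose dose series gives a full or clear partial fitted curve of increased nuclear translocation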; further: potency means the concentration at half of the fitted maximal effect)
[4] = biological target: Glucocorticoid receptor (Homo sapiens) (UniProt P04150); assay: GR-EFC Redistribution (AID 451; calls by dose curve; further: potency means the concentration at half of the fitted maximal effect); details: CHO-K1 GR-EFC translocation, beta-gal luminescence, 2 h
How it was run: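 CHO-K1 cells expressing nuclear EA and GR-ED fragments of b-gal; compounds titrated up to 46 uM final, 2 h at 37 C. GR nuclear translocation read as complemented b-gal luminescence after 1 h RT detection.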

[5] = biological target: Mitogen-activated protein kinase 10 (Mus musculus) (UniProt Q61831); assay: JNK3 AlphaScreen Assay (AID 530);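 further: kinase came from lysate of stimulated human HepG2 cells; signal reports phosphorylation of biotinylated GST-cJun 1-79 at Ser73 with 10 µM ATP; on the % scale 0 is the no-effect control and ±100 the full control effect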
How it was run: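 Pre-activated (IL-1β/TNFα) JNK3 in HepG2 lysates phosphorylates biotin-GST-cJun(1-79), 10 uM ATP; anti-phospho-cJun(Ser73) AlphaScreen read at room temperature, pH 7.6 Tris buffer. Compounds pre-incubated 15 min as titrations.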

[6] = biological target: 3',5'-cyclic-AMP phosphodiesterase 4B (Homo sapiens) (UniProt Q07343); assay: qHTS Assay for Inhibitors of PDE-IV (AID 607; active means well fitted activation curve with a large enough effect in the main read-out, with a control signal flat, not every such curve was filed as active; further: % of control where 0% means no effect)
How it was run: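 Cell-based read-out of cAMP via a modified cyclic nucleotide-gated channel and membrane potential dye (535/590 nm) in HEK293 cells expressing PDE4 endogenously. Compounds tested up to 22.9 uM final; 100 uM RO 20-1724 reference.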

[7] = biological target: Guanine nucleotide-binding protein G(i) subunit alpha-1 (Homo sapiens) (UniProt P63096); assay: qHTS Assay for Inhibitors of RGS12 GoLoco Motif Activity (Green Fluorophore) (AID 879; active means well fitted curve in the direction sought with a large enough effect; an effect the other way counts as inactive or inconclusive;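 further: 0% = labeled peptide with Gαi1 and full inhibition = labeled peptide alone without protein; negative values mean loss of peptide binding seen as reduced polarization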)
How it was run: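 Fluorescence polarization assay: 50 nM Gαi1 with 10 nM FITC-labeled RGS12 GoLoco peptide in 10 mM Tris pH 7.5, 150 mM NaCl, 0.1 mM GDP, 0.05% NP40, 10 min at room temperature with compound.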

[8] = biological target: Muscarinic acetylcholine receptor M1 (Rattus norvegicus) (UniProt P08482); assay: qHTS Assay for Antagonists of Acetylcholine Muscarinic M1 Receptor: Kinetic Measurement of Intracellular Calcium Response (AID 943; active means well fitted curve in the direction sought with a large enough effect; an effect the other way counts as inactive or inconclusive;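 further: Fluo-4 calcium signal as peak divided by basal fluorescence over 4 min; nearly all actives have a fitted effect of over 75% in size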)
How it was run: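 Rat M1-CHO cells, 2000/well, overnight → Fluo-4 no-wash dye with probenecid, 1 h 37C → compound 10 min, room temp → basal read 6 s → carbachol EC80 (100 nM) → 4 min kinetic read; peak/basal.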

[9] = biological target: Muscarinic acetylcholine receptor M1 (Rattus norvegicus) (UniProt P08482); assay: qHTS Assay for Antagonists of Acetylcholine Muscarinic M1 Receptor: Measurement of IP-One Response (AID 944; active means well fitted curve in the direction sought with a large enough effect; an effect the other way counts as inactive or inconclusive; further: nearly all actives have a fitted effect of over 75% in size)
How it was run: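 M1-CHO (rat), 2000 cells/well, overnight recovery; cpd 10 min; carbachol EC80 (200 nM), 30 min, HEPES buffer + 50 mM LiCl pH 7.4; IP-One HTRF, Ex 337, Em 620/665 nm.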

[10] = biological target: Pyruvate kinase (Leishmania mexicana) (UniProt Q27686); assay: qHTS Validation Assay for Inhibitors of Leishmania Mexicana Pyruvate Kinase (AID 945; active means well fitted curve in the direction sought with a large enough effect; an effect the other way counts as inactive or inconclusive; further: potency means the concentration at half of the fitted maximal effect)
How it was run: (§1)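 Compounds are tested as eight-point concentration series. Reactions contain 0.2 nM LmPYK E451W, 0.5 mM PEP, 0.1 mM ADP, 7 mM MgCl2 and 50 mM KCl at pH 7.2, run 1 h at room temperature, then read by PKLight luminescence.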

[11] = biological target: Pyruvate kinase PKM (Homo sapiens) (UniProt P14618); assay: qHTS Assay for Activators of Human Muscle Pyruvate Kinase (AID 954; active means well fitted curve in the direction sought with a large enough effect, not every such curve was filed as active;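 further: 0% = uninhibited enzyme and -100% = no enzyme or full thiadiazolimine inhibition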)
How it was run: (§2)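 Human PKM2 activity is measured as ATP generation, detected by luciferase-coupled luminescence. The enzyme (0.1 nM) acts on 0.5 mM PEP and 0.1 mM ADP for 1 h at ambient temperature; data are normalized to uninhibited and full-inhibition wells.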

[12] = biological target: Pyruvate kinase PKM (Homo sapiens) (UniProt P14618); assay: qHTS Assay for Inhibitors of Human Muscle Pyruvate Kinase (AID 958; active means well fitted curve in the direction sought with a large enough effect; an effect the other way counts as inactive or inconclusive)
How it was run: as §2

[13] = biological target: Pyruvate kinase (Leishmania mexicana) (UniProt Q27686); assay: qHTS Validation Assay for Activators of Leishmania Mexicana Pyruvate Kinase (AID 959; active means well fitted curve in the direction sought with a large enough effect; an effect the other way counts as inactive or inconclusive)
How it was run: as §1

[14] = biological target: Alpha-galactosidase A (Homo sapiens) (UniProt P06280); assay: Counterscreen for Glucocerebrosidase Inhibitors: qHTS Assay for Human alpha-Galactosidase at pH 4.5 (AID 992; active means well fitted curve in the direction sought with a large enough effect; an effect the other way counts as inactive or inconclusive; further: 0% is about no effect)
How it was run: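 Quantitative HTS: compounds tested from 0.7 nM up to 77 uM against 2 nM enzyme with 80 uM 4-MU alpha-D-galactopyranoside. The 20 min room-temperature reaction is stopped with 1M NaOH/1M glycine, pH 10.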

Glucocorticoid receptor (Homo sapiens), sequence (P04150 whole entry, looked up, the tested form may be a part): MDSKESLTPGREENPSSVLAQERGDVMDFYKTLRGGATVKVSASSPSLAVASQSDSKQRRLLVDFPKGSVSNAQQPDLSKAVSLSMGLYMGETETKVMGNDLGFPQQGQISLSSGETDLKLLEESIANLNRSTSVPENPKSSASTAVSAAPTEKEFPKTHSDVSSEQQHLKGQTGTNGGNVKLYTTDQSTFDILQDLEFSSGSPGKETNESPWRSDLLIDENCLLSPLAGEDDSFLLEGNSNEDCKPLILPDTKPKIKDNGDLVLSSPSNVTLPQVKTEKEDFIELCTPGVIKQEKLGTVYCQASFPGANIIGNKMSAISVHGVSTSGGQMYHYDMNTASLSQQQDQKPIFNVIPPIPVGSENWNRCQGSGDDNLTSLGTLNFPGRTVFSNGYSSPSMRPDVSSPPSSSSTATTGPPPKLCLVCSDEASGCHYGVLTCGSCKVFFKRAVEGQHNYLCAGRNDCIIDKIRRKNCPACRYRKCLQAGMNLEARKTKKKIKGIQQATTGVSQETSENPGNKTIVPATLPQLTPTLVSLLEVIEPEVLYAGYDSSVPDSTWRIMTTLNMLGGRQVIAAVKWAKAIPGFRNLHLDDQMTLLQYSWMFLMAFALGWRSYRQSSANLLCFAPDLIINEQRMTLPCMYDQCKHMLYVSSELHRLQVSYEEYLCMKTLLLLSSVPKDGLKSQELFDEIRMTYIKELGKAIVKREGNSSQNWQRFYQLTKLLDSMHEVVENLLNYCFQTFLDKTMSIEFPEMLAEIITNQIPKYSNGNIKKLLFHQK
Pyruvate kinase (Leishmania mexicana), sequence (Q27686 2-499 E452W): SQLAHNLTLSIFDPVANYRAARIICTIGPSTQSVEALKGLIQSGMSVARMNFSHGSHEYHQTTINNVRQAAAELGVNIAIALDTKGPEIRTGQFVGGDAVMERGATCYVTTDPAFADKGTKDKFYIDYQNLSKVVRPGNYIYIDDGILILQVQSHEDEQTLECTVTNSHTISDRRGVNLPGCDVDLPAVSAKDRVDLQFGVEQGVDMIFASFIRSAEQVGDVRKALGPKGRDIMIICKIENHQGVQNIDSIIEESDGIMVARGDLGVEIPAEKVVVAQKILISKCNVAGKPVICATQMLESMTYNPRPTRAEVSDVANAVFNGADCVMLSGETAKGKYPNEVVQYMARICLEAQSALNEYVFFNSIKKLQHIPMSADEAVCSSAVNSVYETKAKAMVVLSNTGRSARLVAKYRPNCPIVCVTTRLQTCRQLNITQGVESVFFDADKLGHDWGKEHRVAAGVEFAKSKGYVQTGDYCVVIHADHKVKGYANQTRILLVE
Pyruvate kinase PKM (Homo sapiens), sequence (P14618 whole entry, looked up): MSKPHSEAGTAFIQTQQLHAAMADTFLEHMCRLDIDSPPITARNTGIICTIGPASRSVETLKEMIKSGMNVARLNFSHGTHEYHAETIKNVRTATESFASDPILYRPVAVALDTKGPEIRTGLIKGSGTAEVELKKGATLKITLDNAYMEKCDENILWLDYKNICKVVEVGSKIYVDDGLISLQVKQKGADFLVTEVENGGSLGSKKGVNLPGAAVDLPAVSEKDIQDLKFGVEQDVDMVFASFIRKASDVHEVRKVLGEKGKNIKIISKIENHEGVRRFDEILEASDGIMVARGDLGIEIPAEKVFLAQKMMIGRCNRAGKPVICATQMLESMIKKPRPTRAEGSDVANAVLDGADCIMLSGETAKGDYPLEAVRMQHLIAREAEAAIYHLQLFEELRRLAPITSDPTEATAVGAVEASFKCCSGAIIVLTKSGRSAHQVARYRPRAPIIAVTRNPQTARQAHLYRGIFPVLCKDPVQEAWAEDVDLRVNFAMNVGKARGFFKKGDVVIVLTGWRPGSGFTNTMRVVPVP
Muscarinic acetylcholine receptor M1 (Rattus norvegicus), sequence (P08482 whole entry, looked up): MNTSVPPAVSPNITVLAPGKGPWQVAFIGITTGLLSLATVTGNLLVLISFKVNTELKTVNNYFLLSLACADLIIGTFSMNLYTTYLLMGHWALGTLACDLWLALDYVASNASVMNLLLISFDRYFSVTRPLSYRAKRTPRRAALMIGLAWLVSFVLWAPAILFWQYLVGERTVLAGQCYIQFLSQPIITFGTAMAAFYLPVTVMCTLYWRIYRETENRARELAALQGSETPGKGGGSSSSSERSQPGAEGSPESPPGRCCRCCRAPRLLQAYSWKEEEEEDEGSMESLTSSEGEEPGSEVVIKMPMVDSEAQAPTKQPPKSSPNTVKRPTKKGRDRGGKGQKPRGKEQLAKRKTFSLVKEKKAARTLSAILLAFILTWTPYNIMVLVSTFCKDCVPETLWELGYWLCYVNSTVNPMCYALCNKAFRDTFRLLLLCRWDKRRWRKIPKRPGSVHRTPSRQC
Alpha-galactosidase A (Homo sapiens), sequence (P06280 whole entry, looked up): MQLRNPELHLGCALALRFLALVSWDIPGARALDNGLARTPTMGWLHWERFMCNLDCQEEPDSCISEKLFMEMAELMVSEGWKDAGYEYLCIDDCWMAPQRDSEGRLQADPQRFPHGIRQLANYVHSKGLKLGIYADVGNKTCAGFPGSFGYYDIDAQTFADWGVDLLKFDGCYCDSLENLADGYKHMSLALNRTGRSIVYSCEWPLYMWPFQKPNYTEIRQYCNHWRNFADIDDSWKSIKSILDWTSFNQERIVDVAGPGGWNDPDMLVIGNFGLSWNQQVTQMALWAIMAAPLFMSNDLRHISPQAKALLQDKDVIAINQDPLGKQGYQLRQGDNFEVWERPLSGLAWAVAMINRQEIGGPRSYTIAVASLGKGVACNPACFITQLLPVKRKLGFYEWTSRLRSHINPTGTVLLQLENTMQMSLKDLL
3',5'-cyclic-AMP phosphodiesterase 4B (Homo sapiens), sequence (Q07343 whole entry, looked up): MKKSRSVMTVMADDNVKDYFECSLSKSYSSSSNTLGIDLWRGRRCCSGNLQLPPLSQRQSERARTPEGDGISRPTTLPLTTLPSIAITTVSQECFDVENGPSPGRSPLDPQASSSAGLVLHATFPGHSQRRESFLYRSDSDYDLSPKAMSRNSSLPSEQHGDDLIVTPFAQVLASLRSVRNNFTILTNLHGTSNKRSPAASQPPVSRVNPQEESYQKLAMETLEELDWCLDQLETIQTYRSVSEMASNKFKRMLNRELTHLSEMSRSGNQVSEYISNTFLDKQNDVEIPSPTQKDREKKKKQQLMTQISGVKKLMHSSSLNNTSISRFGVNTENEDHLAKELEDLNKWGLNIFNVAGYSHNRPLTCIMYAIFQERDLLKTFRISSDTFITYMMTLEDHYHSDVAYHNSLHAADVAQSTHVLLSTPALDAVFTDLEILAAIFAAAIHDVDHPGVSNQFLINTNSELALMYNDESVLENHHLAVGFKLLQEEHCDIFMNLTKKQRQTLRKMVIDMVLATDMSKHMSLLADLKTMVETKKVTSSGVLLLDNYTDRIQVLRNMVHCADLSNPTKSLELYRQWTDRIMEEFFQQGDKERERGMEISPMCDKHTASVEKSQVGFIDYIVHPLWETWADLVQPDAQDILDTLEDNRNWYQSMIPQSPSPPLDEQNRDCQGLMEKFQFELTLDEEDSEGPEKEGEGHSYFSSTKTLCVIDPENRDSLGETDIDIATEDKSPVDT
Guanine nucleotide-binding protein G(i) subunit alpha-1 (Homo sapiens), sequence (P63096 whole entry, looked up): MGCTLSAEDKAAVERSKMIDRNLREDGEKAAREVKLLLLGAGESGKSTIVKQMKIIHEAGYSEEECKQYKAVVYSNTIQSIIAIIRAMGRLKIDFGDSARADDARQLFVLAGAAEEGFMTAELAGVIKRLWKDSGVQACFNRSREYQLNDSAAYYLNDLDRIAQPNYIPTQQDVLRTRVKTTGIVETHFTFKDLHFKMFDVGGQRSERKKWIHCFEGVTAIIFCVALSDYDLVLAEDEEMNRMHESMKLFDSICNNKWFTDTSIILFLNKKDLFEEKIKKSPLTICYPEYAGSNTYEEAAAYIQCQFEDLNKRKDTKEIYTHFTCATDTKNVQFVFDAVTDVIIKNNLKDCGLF

CCCCCOc1ccc(Cl)cc1CN1CCOCC1
inactive: activity change, negative = inhibition [1] 4.03% | activity, negative = inhibition [2] 4.37% | Potency [3] > 20.6 µM

Cc1cc(C)n(S(=O)(=O)Cc2ccccc2)n1
inactive: activity change, negative = inhibition [1] -1.74% | activity, negative = inhibition [2] 14.5% | Potency [3] > 20.6 µM

Cc1cc(=O)[nH]c(SCC(=O)c2ccccc2)c1C#N
inactive: activity change, negative = inhibition [1] 14.5% | activity, negative = inhibition [2] -5.21% | Potency [3] > 20.6 µM

CCOC(=O)c1[nH]c2ccc(OC)cc2c1NC(=O)CN1CCN(c2ccccn2)CC1
inactive: activity change, negative = inhibition [1] -9.84% | activity, negative = inhibition [2] -2.44% | Potency [3] > 20.6 µM

COc1cccc(-c2nnc3sc(-c4ccccc4)nn23)c1
inactive: activity change, negative = inhibition [1] -8.12% | activity, negative = inhibition [2] -8.55% | Potency [3] > 20.6 µM

C=CCn1c(=S)[nH]c2nc3c(cc2c1=O)COC(C)(C)C3
inactive: activity change, negative = inhibition [1] 5.11% | activity, negative = inhibition [2] 3.02% | Potency [3] > 20.6 µM

Nc1c(Br)cc2oc(-c3ccccc3)nc2c1Br
inactive: activity change, negative = inhibition [1] 4.7% | activity, negative = inhibition [2] 14.6% | Potency [3] > 20.6 µM

CCC[C@@H]1C[C@@H](C(=O)N[C@H]([C@@H](C)O)[C@H]2O[C@H](SC)[C@H](O)[C@@H](O)C2O)N(C)C1 (some centres not stated)
inactive: activity change, negative = inhibition [1] 8.75% | activity, negative = inhibition [2] -0.0835% | Potency [3] > 20.6 µM

Cc1ccc(-c2nnc(-c3ccccc3)o2)cc1Br
inactive: activity change, negative = inhibition [1] -13.3% | activity, negative = inhibition [2] 27.2% | Potency [3] > 20.6 µM

O=C(/C=C\c1ccc(O)cc1)c1ccc(O)cc1O
active: Potency [10] 12.6 µM | Potency [12] 15.8 µM
inactive: activity change, negative = inhibition [1] -30% [at 38 µM] | activity, negative = inhibition [2] 25.4% [at 38 µM] | Potency [3] > 46 µM | Potency [4] > 46 µM | Potency [5] | Potency [6] | outcome [7] | Potency [8] | Potency [9] | outcome [11] | Potency [13] | outcome [14]

Cc1cccc(Nc2ncnc3ccccc23)c1
inactive: activity change, negative = inhibition [1] -1.27% | activity, negative = inhibition [2] -0.134% | Potency [3] > 20.6 µM

CCOC(=O)N1CCN(c2ncnc3c2cnn3-c2ccc(OC)cc2)CC1
inactive: activity change, negative = inhibition [1] 10.2% | activity, negative = inhibition [2] -2.17% | Potency [3] > 20.6 µM
